# Hits are enriched below; roughly 2.7% of the tested compounds scored in any of these assays.
# ALOX12 inh: inhibitors of human 12S-lipoxygenase ALOX12 | purified 12hLO, xylenol orange hydroperoxide absorbance | P18054 | Potency, µM (titrated, usually from 108 µM), inactives show at the highest dose activity change, negative = inhibition, most hits filed as inhibitors | actives 1.1% (n = 580,000); note: potency is the fitted concentration of half-maximal effect; % is set by controls: 0 for no effect and ±100 for the full control effect
# Target sequence (P18054 whole entry, looked up): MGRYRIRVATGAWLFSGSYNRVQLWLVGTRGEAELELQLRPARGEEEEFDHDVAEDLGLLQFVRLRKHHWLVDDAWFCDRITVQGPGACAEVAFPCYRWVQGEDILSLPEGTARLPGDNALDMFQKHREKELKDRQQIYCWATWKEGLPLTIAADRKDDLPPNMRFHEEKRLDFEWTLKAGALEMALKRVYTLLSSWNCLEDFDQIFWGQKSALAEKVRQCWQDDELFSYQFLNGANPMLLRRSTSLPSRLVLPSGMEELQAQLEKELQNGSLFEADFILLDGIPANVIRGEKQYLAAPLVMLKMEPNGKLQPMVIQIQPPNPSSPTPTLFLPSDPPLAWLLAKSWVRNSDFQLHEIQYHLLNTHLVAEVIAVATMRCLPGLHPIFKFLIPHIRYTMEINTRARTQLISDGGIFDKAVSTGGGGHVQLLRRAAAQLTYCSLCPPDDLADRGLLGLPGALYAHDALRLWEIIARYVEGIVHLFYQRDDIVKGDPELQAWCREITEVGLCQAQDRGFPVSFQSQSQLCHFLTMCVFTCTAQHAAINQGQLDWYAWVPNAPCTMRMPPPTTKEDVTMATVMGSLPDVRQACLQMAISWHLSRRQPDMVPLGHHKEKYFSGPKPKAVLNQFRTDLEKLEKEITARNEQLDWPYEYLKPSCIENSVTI
#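 Hydroperoxide product was detected by ferrous iron/xylenol orange as the 573 to 405 nm absorbance ratio. Arachidonic acid at 40 uM (final) was turned over for 30 min at room temperature by 150 nM human 12hLO, pH 7.0 Hepes buffer, after 15 min compound preincubation.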
# LDHA block: inhibitors of human lactate dehydrogenase A. purified LDHA, NADH/diaphorase-resazurin fluorescence; hits give low values. P00338. activity change, % (values are at about 110 or 230 µM). actives 0.15% (n = 480,000); in the data active = activity change below about -30%; inconclusive = mostly about -25% to -30%;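 note: plate controls were DMSO wells for no effect and wells without enzyme for full effect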
#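 Human LDH5 (2 nM) was incubated with 0.06 mM NADH and 0.2 mM pyruvate for 5 min at room temperature in Tris pH 7.4. Remaining NADH was coupled through diaphorase/resazurin, and resorufin fluorescence was read at 0 and 20 min.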
# A549 tox: kills or reduces viability of A549 cells in Nrf2 counter-screen; A549 ARE-Fluc cells, CellTiter-Fluor viability, 18-24 h; Potency, µM (top dose mostly 46 µM), without a hit: at the highest dose activity change, negative = cytotoxicity, most hits filed as inhibitors; actives 0.16% (n = 390,000); AID 504648; note: potency is the fitted concentration of half-maximal effect; % is set by controls: 0 for no effect and ±100 for the full control effect
#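 A549 ARE_Fluc cells in 5% FBS OPTI-MEM were exposed to compounds in concentration-response for 18-24 h at 37 deg C. Viability was read by CellTiter-Fluor fluorescence (Ex 405/Em 525) after 30 min, before the luciferase read.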
# Nrf2 ARE act: activators of Nrf2 (ARE) signaling | AREc32 ARE-luciferase reporter (MCF7-derived line), luminescence, 24 h | Potency, µM (titrated, usually from 46.1 µM), without a hit: top-dose activation, hits mostly activators | actives 0.31% (n = 410,000) | AID 624171; note: potency is the fitted concentration of half-maximal effect; % of control where 0% means no effect; nearly all actives have a fitted effect of over 65% in size
#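 Luminescent ARE reporter assay in AREc32_Fluc cells: overnight plating at 37 deg C, 24 hr compound incubation, Steady-Glo added, 30 min RT before reading.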
# Nrf2 block: inhibitors of Nrf2 signaling | A549 ARE-Fluc reporter, luciferase luminescence, 18-24 h | Potency, µM (top dose mostly 46 µM), without a hit: top-dose activity change, negative = inhibition, usual class: inhibitors | actives 2.1% (n = 360,000) | AID 504444; note: potency is the fitted concentration of half-maximal effect; % is set by controls: 0 for no effect and ±100 for the full control effect; nearly all actives have a fitted effect of over 60% in size
#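 A549 ARE_Fluc cells, 5000/well, 5% FBS OPTI-MEM; compounds in dose-response, 18-24 h at 37 °C/5% CO2; CellTiter-Fluor viability read (Ex 405/Em 525), then BugLite luciferase luminescence = Nrf2 activity.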
# ERG Ets-DNA blk: blocks human ERG Ets domain binding to DNA; P11308; actives 0.028% (n = 370,000); fluorescence polarization, His-ERG Ets domain / labelled DNA; Potency, µM (series often up to 76.9 µM), for inactives: at the highest dose FP activity, negative = inhibition, hits mostly inhibitors; active = well fitted inhibition curve with a large enough effect in the polarisation, with a control signal flat; inconclusive = small, poorly fitted or top-dose-only effect, or effect the other way, or a change in a side signal; inactive = no such curve, though single readings can be large or run the other way; the % refers to the polarisation;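 note: polarization taken with two DNA probes labelled with fluorescein and Texas red; potency is the fitted concentration of half-maximal effect; % of control where 0% means no effect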
#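 His-tagged ERG Ets domain (1 uM in the protein solution; 300mM KCl, 50mM Tris-HCl, 1mM EDTA, 1mM DTT, pH 7.5) received compound, then a probe mix of 5 nM fluorescein-DNA and 100nM Texas-615-DNA. Fluorescence polarization was read for both dyes.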
# * marks the source's active call; other numbers are inactive results; ? = inconclusive; . = no result shown; ! = a repeat was not active. Unless noted, calls come from the whole dose curve; as a rule, active = well fitted curve in the direction sought with a large enough effect; inconclusive = small, poorly fitted or top-dose-only effect, or another doubt; inactive = no such curve, though single readings can be large; an effect the other way counts as inactive or inconclusive.
SMILES,ALOX12 inh,LDHA block,A549 tox,Nrf2 ARE act,Nrf2 block,ERG Ets-DNA blk
O=c1[nH]c(CN2CCN(c3ccccn3)CC2)nc2c(Br)cc(Br)cc12,?,-4.3,?,-0.3%,23.1µM*,5.3%
Cn1c(Oc2ccccc2Cl)c(C#N)c(=O)n(C)c1=O,-22.4%,6.9,.,.,.,.
Cc1cccc(C2=NOC(=O)/C2=C\c2ccccc2F)c1,359.5%,-8.2,14.2%,-0.1%,-4.9%,3.4%
Cc1ccc(NC(=O)COC(=O)c2c(-c3ccccc3)noc2C)cc1,-6.1%,-1.1,-5.5%,2.9%,?,-2.9%
COc1cccc(N2CCN(CC(=O)c3c(C)[nH]c4ccccc34)CC2)c1,-13.9%,9.5,?,3.7%,11.6µM*,3.5%
COCCNC(=O)c1ccccc1NC(=O)c1nc(-c2ccccc2)oc1C,?,-0.9,.,.,.,.
COc1ccc2c(c1)NC(c1cc(Cl)cc(Cl)c1O)c1cccn1-2 (stereo not drawn),31.6µM*,1.3,1.1%,-3.7%,16.8%,0.4%
COC1=CC(=O)c2ccccc2C1=O,.,6.6,?,-2.9%,23.1µM*,4.1%
N#C/C(=C\c1coc2ccc(O)cc2c1=O)C(=O)Nc1nc2ccccc2s1,11.2µM*,1.0,?,?,-17.9%,82.6%
O=C(O)COc1ccc(/C=C/c2nc3ccccc3c(=O)n2-c2ccc(C(=O)O)cc2)cc1,?,8.9,.,.,.,.
COc1cccc(N2CCN(c3ccc(NC(=O)c4ccc(C)cc4)cc3C(=O)O)CC2)c1,?,9.5,.,.,.,.
Nc1ccc(S(=O)(=O)Nc2cccc3cccnc23)cc1,.,.,2.9%,.,10.6%,.
Cc1cc(Cl)c2c([N+](=O)[O-])c(O)ccc2n1,?,5.9,.,.,.,.
Cc1ccc(-c2ccsc2C(=O)N2CCN(S(=O)(=O)c3ccc(F)c(F)c3)CC2)cc1,?,7.6,.,.,.,.
O=C(/C=C1\C(=O)Nc2ccccc21)/C=C1\C(=O)Nc2ccccc21,8.91µM*,4.2,-11.1%,?,-18.6%,16.3%
COc1ccc(-n2c(=S)[nH]c3cc(C(=O)NCc4ccc(F)cc4)ccc3c2=O)c(OC)c1,?,-0.7,0.6%,0.1%,16.4µM*,5.6%
CN(C(=O)c1cccc(NC(=O)Cc2ccc(NC(=O)C3CCCN(C(=O)CCc4ccccc4)C3)cc2)c1)C1CCCCC1 (stereo not drawn),0.1%,-9.3,-11.8%,4.5%,10.3µM*,6.7%
CC1CCN(S(=O)(=O)c2ccc(C(=O)Nc3nc(-c4ccccc4)cs3)cc2)CC1,-15.9%,-2.7,.,.,.,.
CCN(CC)CCC(c1ccc(OC)cc1)c1c(OC)cc(OC)c2c(C)cc(=O)oc12 (stereo not drawn),.,.,11.6µM*,.,-4.8%,.
COc1ccc(CN2CCN(C(=S)Nc3ccccc3)CC2CCO)cc1OC (stereo not drawn),-25.0%,5.2,.,.,.,.
Cc1cc(OCC(=O)NCc2ccc(-c3nc4ncccc4o3)cc2)ccc1Cl,?,-1.7,.,.,.,.
N#CC1=C(N)Oc2nc(SCc3ccccc3Cl)nc(N)c2C1c1cccc(F)c1 (stereo not drawn),?,5.1,.,.,.,.
O=C(Nc1ccc(Cl)c(C(F)(F)F)c1)[C@@H]1CC=C[C@@H]2CCN(Cc3ccc(Cl)c(Cl)c3)C(=O)[C@@H]21,-8.7%,-3.5,-11.1%,0.3%,11.6µM*,2.8%
CC(C)Cc1nnc(NC(=O)c2ccc3ccn(C)c3c2)s1,2.1%,-2.6,.,.,.,.
O=[N+]([O-])c1cccc(S(=O)(=O)NCc2ccncc2)c1,-5.8%,1.5,?,-0.4%,7.31µM*,13.9%
SMILES,ALOX12 inh,LDHA block,A549 tox,Nrf2 ARE act,Nrf2 block,ERG Ets-DNA blk
COc1cc(NC(=O)Nc2cc(-c3nc4cc(C)ccc4o3)ccc2OC)cc(OC)c1,?,6.7,.,.,.,.
CCCCOC(=O)c1[nH]c2c(c1C)C(=O)CC(c1cc(OC)c(OC)c(OC)c1)C2 (stereo not drawn),415.8%,-2.1,-28.9%,4.9%,13µM*,12.4%
CCN(c1ccccc1)S(=O)(=O)c1cc(C(=O)Nc2ccc3oc(C)nc3c2)ccc1C,-16.7%,6.6,.,.,.,.
CCN(CC)CCn1nc2c3c(cccc3c1=O)-c1ccccc1-2,-7.8%,-2.5,13µM*,-1.7%,?,-18.5%
Fc1c(F)c(C(F)(F)F)c(F)c(F)c1N/N=C/c1ccc(Br)cc1,?,7.9,.,.,.,.
CC12CCC(C(=O)N3CCN(C(c4ccccc4)c4ccccc4)CC3)(OC1=O)C2(C)C (stereo not drawn),?,-5.9,-18.8%,-0.9%,23.1µM*,-3.7%
N#Cc1nc(-c2ccco2)oc1N1CCN(C(=O)CNC(c2ccccc2)c2ccccc2)CC1,-2.2%,17.1,.,.,.,.
COc1ccc(CNC(=O)C2CCCN(S(=O)(=O)c3ccc4c(c3)CCCN4C(C)=O)C2)cc1 (stereo not drawn),13.6%,2.0,0.1%,-0.2%,20.6µM*,-5.5%
CCN(CC)C(N)=S,-3.5%,2.0,.,.,.,.
CCN(Cc1ccccc1)C(=O)c1cc2cc(OC)ccc2oc1=O,4.9%,-8.9,.,.,.,.
COc1ccc(NC(=O)c2cccc(N3C(=O)C4C5C=CC(C6CC56)C4C3=O)c2)cc1 (stereo not drawn),477.3%,-10.3,-12.0%,0.0%,20.6µM*,-4.7%
COc1cc(F)c(S(=O)(=O)N2CCCN(S(=O)(=O)c3cccc(N)c3)CC2)c(F)c1,.,1.1,10.3%,.,25.9µM*!,.
Cc1ccc(NC(=O)c2cccc(NC(=O)/C=C/c3ccco3)c2)cc1C,39.8µM*,-6.7,-29.3%,?,5.1%,.
Cc1coc(C)c1C(=O)CC1(O)C(=O)N(CCc2ccccc2)c2ccccc21 (stereo not drawn),39.8µM*,11.5,-19.1%,11.3%,?,6.6%
CCCN(CC(=O)Nc1ccccc1OC)CC(=O)c1c(N)n(Cc2ccccc2)c(=O)n(C)c1=O,228.8%,-5.9,-19.1%,0.2%,13µM*,1.7%
COCC(=O)Nc1ncc(S(=O)(=O)c2ccc([N+](=O)[O-])cc2)s1,-2.0%,-7.1,3.0%,6.3%,?,7.7%
CCCCNS(=O)(=O)c1ccc(S(=O)(=O)NCc2ccncc2)cc1,5.0%,-8.4,-16.0%,-0.3%,7.31µM*,.
NC[C@H]1O[C@@H](CO)[C@@H](O)[C@H]1N1CCN(c2ncccn2)CC1,20µM*,.,.,.,.,.
CCCN(c1ccccc1CC)S(=O)(=O)c1ccc2c(c1)CC(C)N2C(=O)C1CC1 (stereo not drawn),-13.9%,1.7,-5.6%,5.1%,20.6µM*,-3.2%

# Compound activity (PubChem)
